Bioassay records (PubChem BioAssay)
Hits are enriched below; roughly 1.9% of the tested compounds scored in any of these assays.
Menin-MLL TR inh – qHTS Assay for Inhibitors Targeting the Menin-MLL Interaction in MLL Related Leukemias: Competition With Texas Red Labeled MLL-derived Mutant Peptide | O00255 | AID 1768, 2009 | Menin + Texas Red MLL mutant peptide, fluorescence polarization | actives 0.23% (n = 270,000) | Potency, µM (series often up to 61.6 µM), for the others: top-dose FP activity change, negative = inhibition, actives largely listed as inhibitors; active = well fitted inhibition curve with a large enough effect in the polarisation, with a control signal flat, not every such curve was filed as active; inconclusive = small, poorly fitted or top-dose-only effect, or effect the other way, or a change in a side signal; inactive = no such curve, though single readings can be large or run the other way; the % refers to the polarisation; note: potency is the fitted concentration of half-maximal effect; % of control where 0% means no effect
ClpP mod – qHTS Assay for Activators of ClpP. actives 1.9% (n = 340,000). AID 651965, 2013. Potency, µM (series often up to 57.5 µM), for the others: at the highest dose activity change, negative = active. purified B. subtilis ClpP, FRET peptide cleavage, 20 min; active = well fitted falling curve with a large enough effect; inconclusive = small, poorly fitted or top-dose-only effect; inactive = no such curve, though single readings can be large or run the other way; note: potency is the fitted concentration of half-maximal effect; the source files actives as falling curves though it sought activators and does not explain the sign; nearly all actives have a fitted effect of over 65% in size
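FRET quenching reversal measured ClpP activation: 10 microg/mL B. subtilis ClpP at pH 8 with the FRET-FV decapeptide, read at 430 nm after 320 nm excitation. The 20-min minus 0-min signal was scaled between DMSO/no-enzyme wells and ADEP (5.8 microM final).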
Menin MLL FP FL – qHTS Assay for Inhibitors Targeting the Menin-MLL Interaction in MLL Related Leukemias: Competition With Fluorescein Labeled MLL-derived Peptide; Fluorescence polarization, fluorescein-MLL peptide displacement from menin; FP activity change, % at 61.4 µM; 290,000 tested, under 10 active; active = well fitted curve in the direction sought with a large enough effect in the polarisation, not every such curve was filed as active; inconclusive = small, poorly fitted or top-dose-only effect, or effect the other way, or a change in a side signal; inactive = no such curve, though single readings can be large or run the other way; the % refers to the polarisation; note: % of control where 0% means no effect
CXXC DNA block – qHTS Fluorescence Polarization Assay for Inhibitors of MLL CXXC domain - DNA interaction; MLL-CXXC / FITC-HOXA9 DNA fluorescence polarization; Potency, µM (highest dose often 115 µM), for inactives: at the top dose activity change, negative = inhibition, most hits filed as inhibitors; actives 0.037% (n = 290,000); AID 2662, 2010; active = well fitted inhibition curve with a large enough effect in the polarisation, with a control signal flat, not every such curve was filed as active; inconclusive = small, poorly fitted or top-dose-only effect, or effect the other way, or a change in a side signal; inactive = no such curve, though single readings can be large or run the other way; the % refers to the polarisation; note: potency is the fitted concentration of half-maximal effect
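Purified MLL-CXXC (added from a 7 uM solution) was preincubated 5 min at ambient with pinned compounds in 50 mM Tris-HCl pH 7.5, 50 mM NaCl, 1 mM DTT, 0.05% BSA. Fluorescein-labeled HOX-A9 DNA (50 nM solution) followed, 30 min, then polarization read.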
Epigenetic reg – Quantitative High-Throughput Screen for Regulators of Epigenetic Control. AID 1865, 2009. murine LDR cells, GFP reporter derepression, 30 h. Potency, µM (top dose mostly 53.9 µM), for the others: top-dose GFP activation, most hits filed as activators. actives 0.2% (n = 280,000); active = well fitted activation curve with a large enough effect; inconclusive = small, poorly fitted or top-dose-only effect; note: potency is the fitted concentration of half-maximal effect; % of control where 0% means no effect; nearly all actives have a fitted effect of over 60% in size
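Murine LDR cells bearing a silenced CMV-driven GFP reporter were exposed to compound for 30 h at 37 C. After PBS washes, GFP-positive cells (20-120 um objects) counted by laser-scanning microplate cytometry.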
PINK1 modulator – A Quantitative High throughput Screen to Identify Chemical Modulators of PINK1 Expression | Potency, µM (top dose mostly 76.6 µM), for the others: top-dose activation (PINK1 increase), most hits filed as activators | PINK1 immunofluorescence, high-content cytometry, 24 h | AID 624263, 2012 | actives 0.2% (n = 410,000); active = well fitted activation curve with a large enough effect; inconclusive = small, poorly fitted or top-dose-only effect; cell line not stated here; note: potency is the fitted concentration of half-maximal effect; % of control where 0% means no effect; nearly all actives have a fitted effect of over 65% in size
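Stable cell line, 250 cells/well, 12 h attachment; compounds pinned at 5 concentrations, 24 h; CCCP control. Fixed with nuclear dye, primary antibodies 12 h at 10 degrees C, secondary plus cell stain; laser-scanning cytometer read.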
* = called active by the depositor; ? = inconclusive; . = no result shown; [ ] = remark or other dose.

SMILES	Menin-MLL TR inh	ClpP mod	Menin MLL FP FL	CXXC DNA block	Epigenetic reg	PINK1 modulator
Cc1ccc(/C=C/C(=O)Nc2ccc(Cl)cc2Cl)cc1	.	0%	.	.	-1%	0%
COCc1c(C(=O)NC2CCCCC2)cnn1-c1nccc(-c2cc(C)sc2C)n1	.	.	.	.	.	1%
CC(=O)Oc1ccc(C2OC(=O)c3ccccc3N2C(C)=O)cc1 (stereo unspecified)	-1%	25µM*	-2	-1%	1%	7%[38.3 µM]
COc1ccc2c(c1)CCC1C2=NN(/C(C)=C\C(C)=O)C1c1ccc(F)cc1 (stereo unspecified)	-1%	-10%	17	4%	-2%[10.1 µM]	1%
CCC(C)NC(=O)c1ccc2nc(-c3ccco3)c(-c3ccco3)nc2c1 (stereo unspecified)	.	-8%	.	.	.	3%
O=C(NCc1cccc(Cl)c1)c1cnc(N2CCCCC2)c2ccccc12	.	32µM*	.	.	1%	2%
COC(=O)[C@H]1[C@H]2C[C@@H]3c4[nH]c5cc(OC)ccc5c4CCN3C[C@H]2C[C@@H](OC(=O)c2cc(OC)c(OC)c(OC)c2)[C@@H]1OC	-28%	-13%	?	85%	22µM*	6%
CC1(C)SC(=S)N(/N=C/c2ccccc2)C1N(O)C(=O)Nc1ccc([N+](=O)[O-])cc1 (stereo unspecified)	?	1%	0	13%	-1%	32µM*
COc1ccccc1-c1sc2ccccc2c1-c1ccc(OCCN2CCCCC2)cc1	.	32µM*	.	.	.	-1%
COCCN1CCN(C(=O)c2cnn(-c3nccc(-c4ccccc4F)n3)c2-c2ccco2)CC1	.	.	.	.	.	0%
O=C(NC1CCCCC1)c1cc(Cl)ccc1[N+](=O)[O-]	5%	28µM*	1	1%	1%	1%
COC(=O)c1ccc(/C=C/c2ccc3cccc(OC)c3n2)cc1	2%	13µM*	-1	?	-1%	5%
COc1ccc(NC(=O)c2ccccc2-c2ccc(C(F)(F)F)cc2)cc1S(=O)(=O)N1CCOCC1	3%	-8%	4	0%	0%	2%
COc1cc(-c2nnc(-c3cccs3)o2)cc(OC)c1OC	-1%	?	0	-3%	-4%	3%
Cc1onc(-c2ccccc2)c1C(=O)n1nnc2ccccc21	-6%	28µM*	1	-3%	1%	5%
O=C(CCC1N=C2c3ccccc3N=C(SCc3cccc(Cl)c3)N2C1=O)NCc1ccco1 (stereo unspecified)	?	35µM*	8	-2%	-2%	2%
CN(C)CC(C)(C)CNC(=O)c1cnn(-c2nccc(-c3ccc4c(c3)OCO4)n2)c1-c1ccco1	.	.	.	.	.	-1%
O=C(N/N=C/c1cn(-c2cccs2)nc1-c1ccccc1)c1ccccc1O	.	?	.	-5%	-3%	28µM*
O=C(Cc1ccc([N+](=O)[O-])cc1)NCc1cccnc1	-5%	-10%	-1	-1%	.	0%
COc1ccc(OC)c(/C=C/C(=O)OCC(=O)Nc2cccc(Oc3ccccc3)c2)c1	5%	35µM*	-1	-1%	-1%	3%
COC(=O)C1=C(C)NC2=C(C(=O)CCC2)C1c1cn(Cc2ccc(Cl)cc2Cl)nc1-c1ccccc1 (stereo unspecified)	-8%	18µM*	2	-8%	-2%	-1%
S=C(c1cn(CCOc2ccccc2)c2ccccc12)N1CCCC1	7%	1%	2	38%	-5%	?
COc1ccc2c(c1)-c1nc(NC(=O)c3ccccc3F)sc1CC2	.	35µM*	.	.	6%	4%
CCc1cccc2c(C(=O)COC(=O)c3ccccc3)c[nH]c12	?	-22%	-1	-5%	1%	4%
Cc1ccsc1C1Cc2c(C(=O)NCc3cccnc3)c(=O)cc(C)n2-c2ccccc2S1 (stereo unspecified)	.	.	.	.	.	-1%
SMILES	Menin-MLL TR inh	ClpP mod	Menin MLL FP FL	CXXC DNA block	Epigenetic reg	PINK1 modulator
CCN(CC)c1ccc(CNc2nc3ccccc3n2C(C)C)cc1	.	-5%	-1	7%	-1%	22µM*
Cc1ccc(C)c(NC(=O)Cn2c(=O)n(CC3CCCO3)c(=O)c3ccccc32)c1 (stereo unspecified)	.	-21%	.	.	0%	0%
Cc1ccc(NC(=O)C(=O)NCC(c2cccnc2)N2CCc3ccccc3C2)cc1 (stereo unspecified)	.	0%	.	.	22µM*	0%
Cc1ccc(C)c(N2CCN(CCCNC(=O)Cn3c(=O)c4cccn4c4cccnc43)CC2)c1	?	-18%	4	10%	.	-1%
CN(c1ccc(C(=O)Nc2cccnc2)cc1)S(C)(=O)=O	13%	28µM*	0	-7%	0%	1%
CC1=C(C(=O)OCC(C)C)C(c2cc3c(cc2Br)OCO3)NC(=O)N1C (stereo unspecified)	-4%	1%	2	12%	0%	3%
COc1ccccc1C(=O)N[C@@H]1c2ccccc2C2(CCN(Cc3cccnc3)CC2)[C@H]1O	.	.	.	.	.	0%
CN(Cc1ccccc1)/[N+]([O-])=N/Oc1ccc([N+](=O)[O-])cc1[N+](=O)[O-]	.	.	.	.	.	0%
Brc1ccc(C2=CC(c3cccs3)n3ncnc3N2)cc1 (stereo unspecified)	?	32µM*	?	?	1%	3%
CCCCN(C)C(=O)CCCCn1c(=O)[nH]c2cc(OCC)c(OCC)cc2c1=O	?	35µM*	5	-4%	-1%	1%
CCOc1ccccc1-c1nc(-c2ccc(C)nc2OC)no1	8%	28µM*	1	-4%	-1%	0%
CCCN(CC(=O)Nc1ccccc1OC)C(=O)CN1C(=O)NC(C)(C)C1=O	.	1%	.	.	.	-1%
CCc1nc2cc(C(=O)N(C)CC3COCCO3)cc(NC(=O)c3ccccc3OC)c2n1C (stereo unspecified)	.	.	.	.	.	1%
CCN1C(C(=O)c2ccccc2)=C(OC(=O)COc2ccccc2)c2ccccc2S1(=O)=O	.	2%	.	.	-2%	-1%
CCOc1ccc2nc3cc(N)ccc3c(N)c2c1	?	.	?	-29%	-1%	.
CCN(CC)S(=O)(=O)c1ccc2nc(CCl)[nH]c2c1	13%	14µM*	-1	-19%	-5%	-1%
COc1cccc(-c2sc3ccc(OC)cc3c2-c2ccc(OCCN3CCCC3)cc2)c1	.	?	.	.	.	-1%
Cc1nn(C)c2c1c(-c1ccccc1)cc(=O)n2Cc1ccc(Br)cc1F	.	-3%	.	.	0%	4%
COC(=O)c1cn([C@H]2C[C@@H](C(=O)N3CCCCCC3)N(Cc3ccsc3)C2)nn1	.	.	.	.	.	-1%
Cn1cc(S(=O)(=O)c2ccc(Cl)cc2)c(=O)c2cc(F)c(N3CCCCCC3)cc21	.	-17%	.	.	-1%	1%
CCC(C)c1ccccc1NC(=O)COC(=O)c1ccc2[nH]c3c(c2c1)CCCC3 (stereo unspecified)	-2%	32µM*	3	-8%	-1%	?
